Assay results published in ChEMBL document CHEMBL1157539, “Thousands of chemical starting points for antimalarial lead identification” (Nature, 2010).

The compounds below were run on Plasmodium falciparum (assay: GSK_TCMDC: Inhibition of Plasmodium falciparum Dd2 in whole red blood cells, using parasite LDH activity as an index of growth. Test compounds present at 2uM).
Type: functional

SMILES	Inhibition [%]
Cc1c(Cl)cccc1N=C(S)NN=Cc1ccccn1	85
Cc1c(C(=O)N2CCc3cc4nccc(N5CCN6CCC[C@H]6C5)c4cc32)cnn1-c1ccc(C#N)cc1.Cl	27
CC(C)c1cn2c3c(cc(C(=O)N[C@@H](Cc4ccccc4)[C@H](O)CNC4CCOCC4)cc13)N(C)S(=O)(=O)CC2.O=CO	99
Cc1nn(CC(C)C)c2sc(C(=O)Nc3nc(-c4ccccn4)cs3)cc12	67
Cc1nc(N)nc(N)c1CCCOc1cccc(Cl)c1	0
COc1ccc(C(=O)C2CCN(CCCCNC(=O)c3ccc(NC(=O)c4cc(Cl)cc(Cl)c4)cc3)CC2)cc1	84
O=C(Nc1ccc(OC2CCN(Cc3ccc(F)cc3)CC2)c(Cl)c1)c1ccoc1.O=C(O)C(F)(F)F	90
CS(=O)(=O)CCNc1nccc(N2CCc3ncnc(Nc4ccc(OCc5cccc(F)c5)c(Cl)c4)c3C2)n1	100
Cc1ccc(C)c(Cn2c(N3CCC(C(=O)NCc4cccs4)CC3)nc3ccccc32)c1	73
O=C(/C=C/c1ccc(Cl)c(Cl)c1)N1CCC(CCN2CCC(c3c[nH]c4ccccc34)CC2)CC1	44
Br.CCc1c(CCNCCCCCCNCCc2ccc([N+](=O)[O-])cc2)ccc(O)c1O	23
O=C(Nc1ccccc1)c1ccc(-c2cc3ccncc3cc2OC2CCNCC2)s1	8
C[C@@H]([C@@H](CCCc1ccc(Cl)cc1)C(=O)N[C@H](C(=O)Nc1cccnc1)C(C)(C)C)N(O)C=O	99
O=C(Nc1ccc(C(=O)Oc2ccc3ccccc3c2)cc1)N[C@@H](Cc1ccc(O)cc1)C(=O)NC1CCN(Cc2ccc(O)cc2)C1.O=C(O)C(F)(F)F (stereo not given in full)	1
CCNc1cc(C(=O)N[C@@H](Cc2ccccc2)[C@H](O)CNCc2cc(C#N)ccc2OC)cc(N2CCCC2=O)c1.O=C(O)C(F)(F)F	51
Cl.Oc1ccc(Cc2cc(Oc3c(I)cc(CCc4ncc[nH]4)cc3I)ccc2O)cc1	32
CC(C)[C@H](NC(=O)c1ccc(O)c(-c2ccc(Cl)c(Cl)c2)c1)C(=O)NCCN(C)C	1
COc1ccc(N2CCc3c(-c4cccc5cnccc45)cc(C)nc32)c(C)c1	0
CC(=O)Nc1sc(C)c(C)c1CN1CCc2ccccc2C1	94
CC(C)Cn1c(Sc2ccc(C#N)c([N+](=O)[O-])c2)nnc1-c1ccccc1	12

SMILES	Inhibition [%]
Cc1noc(-c2ccc(NC[C@@H](C)NC[C@H](O)c3cccc(Cl)c3)cc2)n1	84
CCN(CC)CCN(Cc1ccc(-c2ccc(C(F)(F)F)cc2)cc1)C(=O)Cn1c(CCc2cccc(C#N)c2)nc(=O)c2ccccc21.O=C(O)C(O)C(O)C(=O)O	47
COc1ccc(C(=O)Nc2nonc2-c2ccc(OC)c(OC)c2)cc1Cl	97
CCc1nc2c(cnn2CC)c(NC2CCOCC2)c1CNC(=O)N1CCOCC1	48
COc1nc2c(N3CCN(CCNCc4ccc5c(n4)NC(=O)CO5)CC3)ccnc2cc1F.Cl	9
CCN(CC)CCN(Cc1ccc(-c2ccc(C(F)(F)F)cc2)cc1)C(=O)Cn1c(CCc2ccc(F)c(C#N)c2)nc(=O)c2ccccc21.O=C(O)C(O)C(O)C(=O)O	55
COc1ccc(NC(=O)CCNc2cc(C)nc(Nc3ccccc3)n2)cc1.O=C(O)C(F)(F)F	15
NS(=O)(=O)c1ccc(CNC(=O)c2cnc3c(O)cccc3c2Nc2cccc(NC(=O)c3ccc(Cl)c(Cl)c3)c2)cc1.O=C(O)C(F)(F)F	35
Cc1c(CN2CCCCC2)cccc1OCCCNc1nc(NCCc2ccc(O)cc2)nc(N2CCNCC2)n1.O=C(O)C(F)(F)F	23
O=C(Nc1cccc(F)c1)c1ccc(C(=O)NC2CCN(CC3CCCCC3)CC2)cc1.O=C(O)C(F)(F)F	16
N#Cc1cccc(NC(=O)c2ccc(S(=O)(=O)NCC3CCCN3CC3CCCCC3)cc2)c1.O=C(O)C(F)(F)F (stereo not given)	18
CN(C)CCNCc1ccc(-c2ccc3c(Nc4ccc(F)cc4Cl)ccnc3c2)o1	100
CN(C)CC(O)COc1ccc(Nc2ncc([N+](=O)[O-])c(Nc3ccccc3O)n2)cc1.O=C(O)C(F)(F)F (stereo not given)	20
Br.CC1(C)NC(N)=NC(=N)N1OCCCOc1cc(Cl)cc(Cl)c1	97
CC(C)CCn1c(Sc2ccc(C#N)c([N+](=O)[O-])c2)nnc1-c1ccc(Cl)cc1	39
CC1CCCCC1N(C)C1CCN(CCCNC(=O)C=Cc2cccc(C(F)(F)F)c2)CC1 (stereo not given)	17
CCOc1cc(C(=O)NCC2CCN(CC3CCCCC3)CC2)ccc1-c1nc2cc(Cl)ccc2[nH]1	59
CN1CCN(c2ccnc3ccc(NC(=O)Nc4ccc5c(c4)CCCC5=O)cc23)CC1	90
COc1ccc(CCNCCCCCNCCCc2ccc(Cl)cc2)cc1OC.Cl	2
COc1cc(NC(=O)c2ccc3c(=O)n(Cc4ccccc4)c(=S)[nH]c3c2)cc(OC)c1OC	47
